For experiment [1], the target named is Sphingosine kinase 1 (Homo sapiens) (UniProt Q9NYA1). The note with it: at 1 µM.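 Note: mean SPHK1 inhibition value reported from the GSK PKIS kinase panel screen.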
Experiment [2] deals with T1, Sphingosine kinase 2 (Homo sapiens) (UniProt Q9NRA0).
T1 sequence (whole entry): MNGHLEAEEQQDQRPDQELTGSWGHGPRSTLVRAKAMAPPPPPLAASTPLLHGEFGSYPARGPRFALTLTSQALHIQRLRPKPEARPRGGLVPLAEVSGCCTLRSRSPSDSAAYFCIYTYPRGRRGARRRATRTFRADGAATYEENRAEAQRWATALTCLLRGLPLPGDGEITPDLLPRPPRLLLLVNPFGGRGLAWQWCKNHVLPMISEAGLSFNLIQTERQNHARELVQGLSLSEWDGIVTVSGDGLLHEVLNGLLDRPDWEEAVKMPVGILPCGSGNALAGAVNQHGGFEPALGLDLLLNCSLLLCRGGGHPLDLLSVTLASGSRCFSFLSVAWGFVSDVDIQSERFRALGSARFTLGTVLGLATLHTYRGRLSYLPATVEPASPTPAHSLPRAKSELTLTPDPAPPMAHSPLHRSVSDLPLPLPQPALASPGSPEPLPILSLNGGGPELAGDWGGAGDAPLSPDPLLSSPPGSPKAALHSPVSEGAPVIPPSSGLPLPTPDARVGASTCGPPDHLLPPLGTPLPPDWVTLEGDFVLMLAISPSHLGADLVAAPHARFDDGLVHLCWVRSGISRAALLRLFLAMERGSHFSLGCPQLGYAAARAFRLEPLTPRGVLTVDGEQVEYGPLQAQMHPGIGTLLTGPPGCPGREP
The following applies: at 0.1 µM.

In experiment [3] the target is T1, Sphingosine kinase 2 (Homo sapiens). The note with it: at 1 µM.
For experiment [4], the target named is Casein kinase II subunit alpha (Homo sapiens) (UniProt P68400). The following applies: at 0.1 µM.
Chain of Casein kinase II subunit alpha (Homo sapiens) (P68400 whole entry, looked up): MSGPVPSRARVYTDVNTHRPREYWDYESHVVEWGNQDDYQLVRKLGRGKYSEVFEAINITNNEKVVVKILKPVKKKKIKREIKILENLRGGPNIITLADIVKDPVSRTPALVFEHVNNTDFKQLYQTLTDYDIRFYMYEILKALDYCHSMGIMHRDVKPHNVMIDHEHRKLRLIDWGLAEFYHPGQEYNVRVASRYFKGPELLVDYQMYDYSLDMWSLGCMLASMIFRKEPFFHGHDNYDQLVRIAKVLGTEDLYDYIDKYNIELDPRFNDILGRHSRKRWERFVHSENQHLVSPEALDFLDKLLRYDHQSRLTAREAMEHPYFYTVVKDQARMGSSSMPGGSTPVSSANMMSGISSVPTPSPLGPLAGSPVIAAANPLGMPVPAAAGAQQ
Experiment [5] shares this target. The following applies: at 1 µM.
For experiment [6], the target named is T2, Inhibitor of nuclear factor kappa-B kinase subunit alpha (Homo sapiens) (UniProt O15111).
T2 sequence (whole entry): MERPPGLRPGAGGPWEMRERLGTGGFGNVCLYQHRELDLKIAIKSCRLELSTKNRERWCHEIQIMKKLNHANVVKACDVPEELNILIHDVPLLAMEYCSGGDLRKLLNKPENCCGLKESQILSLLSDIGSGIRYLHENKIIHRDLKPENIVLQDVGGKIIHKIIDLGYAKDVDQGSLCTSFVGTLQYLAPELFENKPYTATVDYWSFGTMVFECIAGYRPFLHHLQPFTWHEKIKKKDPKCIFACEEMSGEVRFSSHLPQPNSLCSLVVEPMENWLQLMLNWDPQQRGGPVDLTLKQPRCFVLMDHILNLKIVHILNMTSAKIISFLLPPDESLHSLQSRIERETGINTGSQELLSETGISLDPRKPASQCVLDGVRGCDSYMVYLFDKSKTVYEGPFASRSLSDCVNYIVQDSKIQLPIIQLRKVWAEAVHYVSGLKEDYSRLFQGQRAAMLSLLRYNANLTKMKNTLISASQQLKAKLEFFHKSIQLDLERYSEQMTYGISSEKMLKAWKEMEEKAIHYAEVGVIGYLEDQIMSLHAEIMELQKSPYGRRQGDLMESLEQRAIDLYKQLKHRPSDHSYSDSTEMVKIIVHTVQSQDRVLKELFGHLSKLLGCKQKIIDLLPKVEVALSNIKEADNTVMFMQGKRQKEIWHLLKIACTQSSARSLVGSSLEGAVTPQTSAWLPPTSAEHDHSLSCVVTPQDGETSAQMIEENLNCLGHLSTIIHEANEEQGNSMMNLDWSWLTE
The following applies: at 0.1 µM.

Experiment [7] addresses T2, Inhibitor of nuclear factor kappa-B kinase subunit alpha (Homo sapiens). The following applies: at 1 µM.
The target of experiment [8] is T3, Inhibitor of nuclear factor kappa-B kinase subunit beta (Homo sapiens) (UniProt O14920).
T3 sequence (whole entry): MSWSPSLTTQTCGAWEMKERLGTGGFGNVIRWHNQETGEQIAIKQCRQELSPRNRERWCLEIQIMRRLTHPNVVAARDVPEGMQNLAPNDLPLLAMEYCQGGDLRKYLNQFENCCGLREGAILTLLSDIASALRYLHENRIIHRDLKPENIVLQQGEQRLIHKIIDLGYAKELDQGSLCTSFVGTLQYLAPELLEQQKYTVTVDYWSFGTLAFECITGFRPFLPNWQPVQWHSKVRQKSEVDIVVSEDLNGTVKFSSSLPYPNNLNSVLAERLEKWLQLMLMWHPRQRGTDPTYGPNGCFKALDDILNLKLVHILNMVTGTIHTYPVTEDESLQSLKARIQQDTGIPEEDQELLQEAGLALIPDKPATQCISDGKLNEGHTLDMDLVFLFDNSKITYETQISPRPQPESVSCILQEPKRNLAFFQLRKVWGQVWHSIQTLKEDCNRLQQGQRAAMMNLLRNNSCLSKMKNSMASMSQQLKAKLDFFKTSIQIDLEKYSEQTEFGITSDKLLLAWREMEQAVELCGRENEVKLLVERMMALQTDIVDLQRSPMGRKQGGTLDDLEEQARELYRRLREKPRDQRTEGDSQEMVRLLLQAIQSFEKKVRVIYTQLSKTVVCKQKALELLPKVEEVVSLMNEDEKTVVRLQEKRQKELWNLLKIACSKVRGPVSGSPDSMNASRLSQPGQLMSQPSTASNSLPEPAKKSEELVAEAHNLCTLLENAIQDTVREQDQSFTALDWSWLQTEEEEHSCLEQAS
The following applies: at 0.1 µM.

In experiment [9] the target is T3, Inhibitor of nuclear factor kappa-B kinase subunit beta (Homo sapiens). The following applies: at 1 µM.
The target in experiment [10] is T4, Inhibitor of nuclear factor kappa-B kinase subunit epsilon (Homo sapiens) (UniProt Q14164).
T4 sequence (whole entry): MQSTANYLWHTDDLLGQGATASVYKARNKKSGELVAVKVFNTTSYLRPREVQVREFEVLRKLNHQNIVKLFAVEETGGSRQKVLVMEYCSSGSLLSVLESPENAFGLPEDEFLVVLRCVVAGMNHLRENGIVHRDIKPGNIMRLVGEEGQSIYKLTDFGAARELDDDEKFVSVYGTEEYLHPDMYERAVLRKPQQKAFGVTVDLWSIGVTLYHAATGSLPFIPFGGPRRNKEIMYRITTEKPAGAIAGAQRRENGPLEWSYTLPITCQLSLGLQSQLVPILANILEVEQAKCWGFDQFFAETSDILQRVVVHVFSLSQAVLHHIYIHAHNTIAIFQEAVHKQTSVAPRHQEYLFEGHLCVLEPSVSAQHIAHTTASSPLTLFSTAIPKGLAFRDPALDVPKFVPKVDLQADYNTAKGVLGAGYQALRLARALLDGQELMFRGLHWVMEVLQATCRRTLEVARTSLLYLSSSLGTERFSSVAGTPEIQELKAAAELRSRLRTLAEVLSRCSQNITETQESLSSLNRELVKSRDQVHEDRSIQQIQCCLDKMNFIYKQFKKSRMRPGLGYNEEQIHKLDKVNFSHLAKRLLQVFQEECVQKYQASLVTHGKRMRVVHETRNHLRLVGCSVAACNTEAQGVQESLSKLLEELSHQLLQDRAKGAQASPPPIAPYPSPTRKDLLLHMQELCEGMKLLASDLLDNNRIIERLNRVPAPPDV
The following applies: at 0.1 µM.

Experiment [11] deals with T4, Inhibitor of nuclear factor kappa-B kinase subunit epsilon (Homo sapiens). The following applies: at 1 µM.
For experiment [12], the target named is T5, Serine/threonine-protein kinase Nek1 (Homo sapiens) (UniProt Q96PY6).
T5 sequence (whole entry): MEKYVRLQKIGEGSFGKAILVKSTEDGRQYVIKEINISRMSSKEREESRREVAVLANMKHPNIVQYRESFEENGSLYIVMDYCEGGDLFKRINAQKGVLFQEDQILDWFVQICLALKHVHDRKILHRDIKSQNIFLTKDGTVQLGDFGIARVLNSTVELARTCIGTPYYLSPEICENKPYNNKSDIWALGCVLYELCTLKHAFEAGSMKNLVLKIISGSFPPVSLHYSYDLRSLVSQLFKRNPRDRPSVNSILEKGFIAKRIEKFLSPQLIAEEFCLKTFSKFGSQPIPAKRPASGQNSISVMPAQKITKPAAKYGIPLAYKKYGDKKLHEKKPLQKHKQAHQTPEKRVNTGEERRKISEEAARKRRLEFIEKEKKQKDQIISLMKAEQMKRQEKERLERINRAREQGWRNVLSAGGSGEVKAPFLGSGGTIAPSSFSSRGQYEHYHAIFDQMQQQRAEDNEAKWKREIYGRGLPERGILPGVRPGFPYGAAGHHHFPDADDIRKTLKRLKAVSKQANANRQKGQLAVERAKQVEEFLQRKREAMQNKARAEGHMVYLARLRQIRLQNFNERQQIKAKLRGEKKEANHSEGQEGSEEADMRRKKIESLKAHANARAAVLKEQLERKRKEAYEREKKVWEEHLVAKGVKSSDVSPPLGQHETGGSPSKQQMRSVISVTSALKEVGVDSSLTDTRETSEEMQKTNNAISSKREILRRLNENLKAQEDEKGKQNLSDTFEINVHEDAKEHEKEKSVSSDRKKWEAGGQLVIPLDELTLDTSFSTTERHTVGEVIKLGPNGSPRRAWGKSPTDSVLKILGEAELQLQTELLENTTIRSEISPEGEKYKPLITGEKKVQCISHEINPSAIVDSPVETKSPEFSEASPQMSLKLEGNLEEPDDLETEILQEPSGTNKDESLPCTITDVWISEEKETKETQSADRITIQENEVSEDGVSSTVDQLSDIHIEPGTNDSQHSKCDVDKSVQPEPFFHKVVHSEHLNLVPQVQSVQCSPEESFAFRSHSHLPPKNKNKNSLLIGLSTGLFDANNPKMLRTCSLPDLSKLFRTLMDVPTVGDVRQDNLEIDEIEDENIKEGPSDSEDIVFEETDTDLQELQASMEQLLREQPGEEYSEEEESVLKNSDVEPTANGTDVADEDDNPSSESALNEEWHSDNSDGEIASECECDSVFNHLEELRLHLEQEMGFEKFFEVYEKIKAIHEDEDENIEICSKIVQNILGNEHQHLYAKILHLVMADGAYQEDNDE
The following applies: at 0.1 µM.

Experiment [13] concerns the target T5, Serine/threonine-protein kinase Nek1 (Homo sapiens). The following applies: at 1 µM.
Experiment [14] has as its target T6, Serine/threonine-protein kinase Nek2 (Homo sapiens) (UniProt P51955).
T6 sequence (whole entry): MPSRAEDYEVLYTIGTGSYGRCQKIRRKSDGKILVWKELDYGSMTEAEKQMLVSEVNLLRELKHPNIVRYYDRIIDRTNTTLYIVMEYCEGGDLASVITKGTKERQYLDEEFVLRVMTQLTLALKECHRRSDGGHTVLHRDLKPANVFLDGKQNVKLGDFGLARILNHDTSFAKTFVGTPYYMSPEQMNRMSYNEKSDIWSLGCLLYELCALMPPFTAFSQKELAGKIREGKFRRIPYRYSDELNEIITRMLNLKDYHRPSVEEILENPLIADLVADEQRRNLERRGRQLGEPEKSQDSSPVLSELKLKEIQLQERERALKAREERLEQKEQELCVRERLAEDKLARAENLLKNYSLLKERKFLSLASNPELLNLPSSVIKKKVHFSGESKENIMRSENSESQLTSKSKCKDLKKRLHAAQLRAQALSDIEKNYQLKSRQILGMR
The following applies: at 0.1 µM.

In experiment [15] the target is T6, Serine/threonine-protein kinase Nek2 (Homo sapiens). The note with it: at 1 µM.
Experiment [16] deals with Serine/threonine-protein kinase Nek6 (Homo sapiens) (UniProt Q9HC98). The following applies: at 0.1 µM.
Chain of Serine/threonine-protein kinase Nek6 (Homo sapiens) (Q9HC98 whole entry): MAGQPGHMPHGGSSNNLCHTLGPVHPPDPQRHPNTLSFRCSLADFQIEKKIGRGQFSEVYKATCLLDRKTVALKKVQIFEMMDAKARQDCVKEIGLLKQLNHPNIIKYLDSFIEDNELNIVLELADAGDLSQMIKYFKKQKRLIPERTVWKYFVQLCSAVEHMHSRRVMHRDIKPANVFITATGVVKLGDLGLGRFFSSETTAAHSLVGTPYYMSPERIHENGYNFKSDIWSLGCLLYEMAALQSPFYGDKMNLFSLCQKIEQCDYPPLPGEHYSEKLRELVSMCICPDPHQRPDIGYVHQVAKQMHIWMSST
The target is the same in experiment [17]. The note with it: at 1 µM.
Experiment [18] deals with Serine/threonine-protein kinase Nek7 (Homo sapiens) (UniProt Q8TDX7). The note with it: at 0.1 µM.
Chain of Serine/threonine-protein kinase Nek7 (Homo sapiens) (Q8TDX7 whole entry, looked up): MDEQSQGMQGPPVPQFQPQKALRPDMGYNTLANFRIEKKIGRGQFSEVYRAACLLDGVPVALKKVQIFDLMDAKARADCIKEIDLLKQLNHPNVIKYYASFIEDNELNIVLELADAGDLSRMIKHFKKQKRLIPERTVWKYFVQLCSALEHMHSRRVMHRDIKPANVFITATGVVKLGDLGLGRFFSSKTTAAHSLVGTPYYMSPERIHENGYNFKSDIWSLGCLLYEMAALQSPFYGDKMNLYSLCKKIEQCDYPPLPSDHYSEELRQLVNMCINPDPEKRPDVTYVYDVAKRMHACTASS
Experiment [19] has the same target. The note with it: at 1 µM.
Experiment [20] deals with T7, Serine/threonine-protein kinase Nek9 (Homo sapiens) (UniProt Q8TD19).
T7 sequence (whole entry): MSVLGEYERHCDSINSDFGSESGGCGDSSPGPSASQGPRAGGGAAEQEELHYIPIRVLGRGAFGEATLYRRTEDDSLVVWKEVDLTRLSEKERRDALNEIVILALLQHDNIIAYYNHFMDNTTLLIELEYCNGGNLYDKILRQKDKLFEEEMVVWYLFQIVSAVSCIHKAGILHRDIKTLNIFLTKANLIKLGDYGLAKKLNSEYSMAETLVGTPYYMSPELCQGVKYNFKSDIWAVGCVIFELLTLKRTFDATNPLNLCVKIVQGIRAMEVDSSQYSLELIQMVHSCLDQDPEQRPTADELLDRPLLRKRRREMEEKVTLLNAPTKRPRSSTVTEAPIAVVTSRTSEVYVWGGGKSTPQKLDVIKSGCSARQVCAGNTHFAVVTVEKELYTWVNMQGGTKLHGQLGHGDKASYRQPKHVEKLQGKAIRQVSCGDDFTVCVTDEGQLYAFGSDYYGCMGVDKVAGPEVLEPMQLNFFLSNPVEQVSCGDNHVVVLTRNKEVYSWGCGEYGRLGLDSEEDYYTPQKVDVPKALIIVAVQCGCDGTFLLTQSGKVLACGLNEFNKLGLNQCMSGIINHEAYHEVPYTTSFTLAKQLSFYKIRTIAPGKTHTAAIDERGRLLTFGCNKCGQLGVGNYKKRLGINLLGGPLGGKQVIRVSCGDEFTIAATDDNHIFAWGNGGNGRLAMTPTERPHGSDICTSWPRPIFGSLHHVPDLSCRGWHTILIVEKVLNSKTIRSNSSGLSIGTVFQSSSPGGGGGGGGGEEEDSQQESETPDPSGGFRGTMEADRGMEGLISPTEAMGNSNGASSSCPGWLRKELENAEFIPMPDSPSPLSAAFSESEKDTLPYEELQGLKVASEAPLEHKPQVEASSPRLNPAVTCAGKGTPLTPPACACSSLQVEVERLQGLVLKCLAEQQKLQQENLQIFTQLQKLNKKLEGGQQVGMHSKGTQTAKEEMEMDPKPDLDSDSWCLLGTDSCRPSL
The following applies: at 0.1 µM.

The term inhibition denotes the change of the read-out against control, counted positive when it falls.

Chain of Sphingosine kinase 1 (Homo sapiens) (Q9NYA1 whole entry): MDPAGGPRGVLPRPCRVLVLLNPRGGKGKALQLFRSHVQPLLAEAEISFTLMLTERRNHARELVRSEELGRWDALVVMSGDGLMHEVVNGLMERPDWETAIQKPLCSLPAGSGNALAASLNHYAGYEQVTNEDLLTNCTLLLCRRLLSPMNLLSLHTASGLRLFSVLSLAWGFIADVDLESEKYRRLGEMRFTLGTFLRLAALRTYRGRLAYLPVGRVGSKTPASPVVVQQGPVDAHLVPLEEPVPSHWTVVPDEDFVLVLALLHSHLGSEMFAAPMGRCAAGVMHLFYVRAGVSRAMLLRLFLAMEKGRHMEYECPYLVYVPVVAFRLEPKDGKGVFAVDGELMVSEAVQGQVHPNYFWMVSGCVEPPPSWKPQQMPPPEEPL

Consider `COc1cccc(COc2cc(-n3cnc4ccccc43)sc2C(N)=O)c1`, for which the inhibition is -1.55% in experiment [1]; -0.24% in experiment [2]; -0.85% in experiment [3]; 11.6% in experiment [4]; -0.53% in experiment [5]; 9.44% in [6]. The inhibition in experiment [7] is 7.88%; in [8], -0.21%; in [9], -0.64%; in [10], -2.28%; in experiment [11], -7.06%; in experiment [12], 0.41%. The inhibition was 4.13% in experiment [13]; 8.56% in experiment [14]; 1.43% in experiment [15]; 1.63% in experiment [16]; -0.37% in [17]; 0.3% in experiment [18]. In addition, the inhibition amounted to 0.66% in experiment [19] and 0.4% in experiment [20].
